This passage reports Potency and activity change, negative = inhibition results from PubChem BioAssay AID2551 (National Center for Advancing Translational Sciences (NCATS), 2010).

Among all 310,000 compounds or so, about 17,000 (5.5%) were called active. Another 11% or so got no clear call; they are omitted. The entries come from a sample that favours actives as a whole. Where a call stands in place of a potency, no number is given. Values without a mark were called inactive. Calls come from the whole dose curve; as a rule, active = well fitted inhibition curve with a large enough effect; inconclusive = small, poorly fitted or top-dose-only effect, or effect the other way; inactive = no such curve, though single readings can be large or run the other way.
Potency is the fitted concentration of half-maximal effect.

In this test the target is Nuclear receptor ROR-gamma (Mus musculus) (UniProt P51450). As to the kind of experiment: qHTS for inhibitors of ROR gamma transcriptional activity. Note: nearly all actives have a fitted effect of over 60% in size. The following applies: Drosophila S2 Gal4-RORgamma UAS-luciferase reporter, 20 h; series mostly up to 53.6 µM. A digest of the protocol: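 Using a luciferase readout, inhibitors were identified by reduced reporter activity in Drosophila cells coexpressing a copper-inducible Gal4–ROR gamma fusion and UAS-driven Photinus luciferase, incubated 20 hr after 700 uM copper sulfate.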
Nuclear receptor ROR-gamma (Mus musculus), sequence (P51450 whole entry, looked up, the tested form may be a part): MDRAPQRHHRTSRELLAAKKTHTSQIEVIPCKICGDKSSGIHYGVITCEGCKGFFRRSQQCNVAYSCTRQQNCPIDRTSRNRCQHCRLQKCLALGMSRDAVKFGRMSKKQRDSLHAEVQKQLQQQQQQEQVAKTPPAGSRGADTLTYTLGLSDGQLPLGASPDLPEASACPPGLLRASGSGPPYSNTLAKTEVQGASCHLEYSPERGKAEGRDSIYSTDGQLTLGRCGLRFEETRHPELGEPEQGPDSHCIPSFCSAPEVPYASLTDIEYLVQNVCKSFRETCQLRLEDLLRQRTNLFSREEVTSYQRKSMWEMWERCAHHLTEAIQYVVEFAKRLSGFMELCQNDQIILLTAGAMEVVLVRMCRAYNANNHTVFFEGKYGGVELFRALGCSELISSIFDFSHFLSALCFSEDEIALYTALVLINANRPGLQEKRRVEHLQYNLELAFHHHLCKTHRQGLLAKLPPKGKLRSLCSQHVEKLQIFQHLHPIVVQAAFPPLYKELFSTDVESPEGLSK
(In general: qHTS replaces the single test concentration by a dilution series.)
Consider `Cc1ccccc1/C=C\c1nc(O)c([N+](=O)[O-])c(=O)[nH]1`, for which the Potency entry was “inactive”.
On the same count and under the same terms, as for `O=C1CSC(=S)N1/N=C/c1ccc(O)c([N+](=O)[O-])c1`, the figure is 8.91 µM (active); as for `CC/C(=N\NC(=O)c1ccccc1Cl)c1ccc(Br)s1`, 11.2 µM (active).
The same measure, in the same setting: next, `CCC(C)[C@H](NC(=O)N1CCn2c1nc1ccccc12)C(=O)NCc1ccc(OC)cc1` (stereo not given in full): “inactive”.
The same measure, in the same setting: next, `O=C1N/C(=N\N=C\c2ccco2)SC1Cc1ccc(F)cc1` (stereo not given): 1 µM (active).
Turning to `CC(C)(C)OC(=O)N1CCC(C(=O)NNC(=O)c2ccc(Cl)cc2Cl)CC1`, the Potency entry was “inactive”.
On the same count and under the same terms, next, `Cc1ccc(OCC(=O)Nc2ccc(N3CCN(C(=O)c4ccco4)CC3)cc2)c(C)c1`: “inactive”; `Cc1ccc(-n2[nH]c(C)c(/C=N/NC(=O)c3cccc([N+](=O)[O-])c3)c2=O)cc1C`: 1.12 µM (active); `Cc1ccc(-c2n[nH]c(=S)n2/N=C/c2cc3c(cc2[N+](=O)[O-])OCO3)cc1`: “inactive”.
Still for that read-out and setting: next, `COc1ccc(C(=O)Nc2cc(C)c(NC(=O)c3ccccc3OC)cn2)cc1`: “inactive”; `O=C(O)CCCCCCCCc1cn(CN2C(=O)c3ccccc3C2=O)nn1`: “inactive”; `O=C(CSc1cccc2cccnc12)N/N=C/c1cccnc1`: 7.08 µM (active).
For `O=C(c1cnc(Cl)c(Cl)c1)N1CCN(S(=O)(=O)c2ccc(F)cc2)CC1`, the Potency entry was “inactive”.
For the compound `N#Cc1ccc(Oc2cc(C(F)(F)F)nc(-c3ccccn3)n2)cc1`, the Potency entry is “inactive”.
On the same count and under the same terms, as for `COc1ccccc1/C=N\Nc1cc(C)nc(-n2nc(C)cc2C)n1`, the figure is 0.251 µM (active).
Still for that read-out and setting: next, `CCCn1cc(S(=O)(=O)c2ccc(C)cc2)c(=O)c2cc(OCC)ccc21`: “inactive”.
The same measure, in the same setting: next, `CCN(CC)c1ccc(C(=O)Nn2c(C)nc3ccccc3c2=O)cc1`: “inactive”.
Regarding `Cc1[nH]c2ccccc2c1C(=O)COC(=O)C(C)C`, the Potency entry was “inactive”.
In the case of `C/C(CC(C)C)=N\Oc1nc(C)cc(C)n1`, the Potency was 6.31 µM (active).
`COc1ccc(S(=O)(=O)n2nc(C)c(S(=O)(=O)N3CCOCC3)c2C)cc1`: the Potency result was “inactive”.
The same measure, in the same setting: as for `COc1ccc(/C=N/NC(=O)c2ccc3c(c2)OCCO3)c(OC)c1`, the entry is “inactive”; as for `NS(=O)(=O)c1ccc(CNC(=O)c2cccc(Oc3ccccc3)c2)cc1`, “inactive”.
On the same count and under the same terms, next, `CC(C)c1ccc(N2CCN(C(=O)c3ccccc3NC(=O)/C=C(\C(=O)O)c3ccccc3)CC2)cc1`: 3.16 µM (active).
The same measure, in the same setting: next, `COC(=O)Cn1cnc2scc(-c3ccc(C)c(C)c3)c2c1=O`: “inactive”; `O=C1N/C(=C/c2cccn2-c2ccccc2)C(=O)N1c1cccc(Cl)c1`: “inactive”; `CCOC(=O)N/N=C/c1cccnc1`: “inactive”.
`CCOCCCNc1nc(-c2ccccc2)nc2ccccc12`: the activity change, negative = inhibition is 24.9% [at 1.91 µM].
`Nc1nc(SCC(=O)Nc2ccc(Cl)cc2C(F)(F)F)n[nH]1`: the Potency entry is “inactive”.
As to `Clc1cccc(N=C2NN=C(c3ccc4c(c3)OCCO4)CS2)c1`, the Potency result was “inactive”.
As for `COc1ccc(OC)c(NC(=O)c2cccc(S(=O)(=O)N3CCN(C(C)=O)CC3)c2)c1`, the Potency result was “inactive”.
As for `O=S(=O)(NC1CC2CCC1C2)c1ccc(Cl)cc1` (stereo not given), the activity change, negative = inhibition is 44% [at 1.91 µM].
In the case of `O=C(N/N=C\C1CC=CCC1)c1ccc(Br)o1` (stereo not given), the Potency entry is “inactive”.
The same measure, in the same setting: as for `Cc1ccc(CNC(=O)C2(C(F)(F)F)C/C(=C\Cc3ccccc3)CCCO2)o1` (stereo not given), the entry is “inactive”; as for `Nc1ccccc1N`, “inactive”.
Turning to `COc1cc(/C=N/O)cc(Br)c1OS(=O)(=O)c1ccc(C)cc1`, the Potency was 14.1 µM (active).
The same measure, in the same setting: as for `CCOc1ccc(OCCSc2nc3ccccc3n2CC(=O)O)cc1`, the entry is “inactive”; as for `NS(=O)(=O)c1ccc2nc(NC(=O)CS(=O)(=O)c3ccc(F)cc3)sc2c1`, “inactive”.
Consider `CCOC(=O)c1c(-c2ccccc2)oc2cc(Br)c(O)cc12`, for which the Potency result was “inactive”.
Still for that read-out and setting: next, `N#Cc1ccc(C(=O)Nc2cccc3cccnc23)c(F)c1`: “inactive”; `Cc1cc(-c2nnc(SCC(=O)Nc3ccc(S(N)(=O)=O)cc3)n2N)n[nH]1`: “inactive”; `COC(=O)/C=C\C(=O)Nc1cccc([N+](=O)[O-])c1`: 3.16 µM (active).
Still for that read-out and setting: next, `COc1ccccc1-c1nnc(SCC(=O)Nc2cc(C)on2)o1`: “inactive”.
Regarding `CCC(=O)Nc1ccc(-c2ccc(N3CCCCC3)nn2)cc1`, the Potency is 4.47 µM (active).
Turning to `C=CCOc1ccccc1/C=N/NC(=O)Cc1ccccc1`, the Potency result was “inactive”.
Same read-out and setting: as for `O=C(OC1CCOC1=O)c1ccc(-c2nc3ccccc3s2)s1` (stereo not given), the figure is 3.55 µM (active); as for `Cc1cccc(-c2cc(=O)c3cc(C)ccc3o2)c1`, “inactive”.
On the same count and under the same terms, as for `CCN1C(=NCc2ccc(OC)cc2)N[C@@H](CCc2ccccc2)[C@H](C(=O)NCc2ccc(OC)cc2)[C@H]1C`, the entry is “inactive”.
`O=[N+]([O-])c1ccc(N2CCSCC2)cc1O`: the Potency entry is “inactive”.
As for `Cc1ccsc1C(=O)OCC(=O)c1cc(C)n(CC2CCCO2)c1C` (stereo not given), the Potency was 3.98 µM (active).
As for `O=S(=O)(Cc1nnnn1-c1ccccc1)c1ccccc1`, the Potency result is “inactive”.
As for `CC(C)(C)Nc1c(-c2cccs2)nc2ccccn12`, the Potency was 6.31 µM (active).
`COC(=O)CSc1nc2ccccc2c(=O)n1Cc1ccccc1`: the Potency result was “inactive”.
The same measure, in the same setting: next, `COc1cc(/C=N/Nc2nc3ccccc3s2)ccc1O`: “inactive”.
Consider `COCCOC1CCN(C(=O)c2ccc(OC)c(OC3CCN(C(C)C)CC3)c2)CC1`, for which the Potency result is “inactive”.
The same measure, in the same setting: next, `CCN(C(=O)CN1C(=O)/C(=C/c2ccc(F)cc2)SC1=S)C1CCS(=O)(=O)C1` (stereo not given): “inactive”.
In the case of `CCOc1ccc(CNC(=O)C2CCCN(c3nnc(C)c4c(C)n(-c5ccccc5)nc34)C2)cc1` (stereo not given), the Potency result is “inactive”.
The same measure, in the same setting: next, `N#Cc1cccc(CS(=O)(=O)c2nnnn2-c2cc(C(F)(F)F)cc(C(F)(F)F)c2)c1`: “inactive”.
On the same count and under the same terms, next, `Cc1ccc(-c2csc(NC3OC(=O)c4ccccc43)n2)cc1` (stereo not given): “inactive”; `CCCN1C2CCCC1CC(NC(=O)c1cccc(OC)c1)C2` (stereo not given): “inactive”.
In the case of `Cc1cccc(Br)c1`, the Potency result is “inactive”.
Turning to `CC1(C)C(C=C(Cl)Cl)C1C(=O)NC(O)C(=O)c1ccccc1` (stereo not given), the Potency entry is “inactive”.
On to `CCCCOC(=O)c1ccc(N2C(=O)CC(N3CCN(C/C=C/c4ccccc4)CC3)C2=O)cc1` (stereo not given), for which the Potency entry is “inactive”.
Still for that read-out and setting: as for `Cc1cccc(C(=O)Nc2ccccc2N2CCN(c3ccc(F)cc3)CC2)c1`, the entry is “inactive”; as for `O=C(Nc1cccc(Cl)c1N1CCOCC1)c1cccnc1`, “inactive”.
As for `CCCCSCCCNC(=O)C1CCC(CNS(=O)(=O)c2ccc(NC(C)=O)cc2)CC1` (stereo not given), the Potency result was “inactive”.
Turning to `CCCN1CNC(=S)N(CCc2ccccc2)C1`, the Potency is 3.98 µM (active).
Consider `CC1CCC(NC(=O)CN(C)S(=O)(=O)c2ccc3c(c2)c(=O)n(C)c(=O)n3C)CC1` (stereo not given), for which the Potency entry was “inactive”.
On the same count and under the same terms, next, `Cc1cc(=O)[nH]c(=S)[nH]1`: “inactive”.
Still for that read-out and setting: as for `CC(C)CC(=O)Nc1nnc(S(=O)(=O)N(C)c2ccc(Cl)cc2)s1`, the entry is “inactive”.
On the same count and under the same terms, next, `Nc1nnnn1/N=C/c1cccc(Br)c1`: “inactive”; `CC(=O)c1ccc2c(ccc3ccccc32)c1`: “inactive”; `COc1cccc(N(C(=O)CNC(=O)c2ccco2)C(C(=O)NC2CCCCC2)c2cccnc2)c1` (stereo not given): “inactive”.
Take `COc1cc(C(=S)NCc2ccccc2)cc(Br)c1O`: the Potency entry is “inactive”.
Still for that read-out and setting: as for `O=C(Nc1nnc(-c2ccccc2)o1)c1cc(-c2cccs2)nc2ccccc12`, the figure is 4.47 µM (active); as for `COc1cc(NS(=O)(=O)c2ccc(NC(C)=O)cc2)cc(OC)c1`, “inactive”.
Same read-out and setting: as for `O=C1COc2ccc(S(=O)(=O)NCCc3ccc(Cl)cc3)cc2N1`, the entry is “inactive”; as for `CCn1c(=O)n(CC)c2cc(N3CCCC3)c(NC(=O)c3ccccc3Br)cc21`, “inactive”.
Still for that read-out and setting: next, `CC1C(=O)C(C)C(c2ccc(O)cc2)NC1c1ccc(O)cc1` (stereo not given): “inactive”; `C#CC(C)(C)NC(=O)c1cnc(-c2ccccc2)nc1-c1ccccc1`: “inactive”; `O=C(NCCCc1ccccc1)C(=O)c1c[nH]c2ccccc12`: “inactive”.
Consider `COc1ccccc1CN(C)C(=O)c1cc2ccccc2o1`, for which the Potency entry is “inactive”.
As for `NC(=O)c1ccccc1NC(=O)c1ccccc1F`, the Potency entry was “inactive”.
As for `Cc1nnnn1/C(=C\c1ccccc1)C(=O)OCC(=O)N1CC2(C)CC1CC(C)(C)C2` (stereo not given), the Potency was 5.01 µM (active).
Same read-out and setting: next, `NCCCCCC(=O)N/N=C/c1ccc2nccnc2c1`: “inactive”; `Cc1cc(C)c(NC(=O)CN2CCCCCC2)c(C)c1`: “inactive”.
Same read-out and setting: next, `Cc1nn(CC(=O)Nc2nc3ccccc3s2)c(C)c1[N+](=O)[O-]`: “inactive”.
The same measure, in the same setting: as for `CC(C)CC(CCc1ccccc1)OS(N)(=O)=O` (stereo not given), the entry is “inactive”; as for `CCn1c(=S)sc2c(=O)n(CC(=O)Nc3ccc(OC)cc3)c(C)nc21`, “inactive”; as for `Nc1ncc(CN2CCCC(C(=O)Nc3ccc(-c4ccco4)cc3)C2)cn1` (stereo not given), “inactive”.
For the compound `NC(=O)CSc1c[nH]c2ccccc12`, the Potency entry was “inactive”.
Same read-out and setting: next, `O=C(COC(=O)c1ccc(F)cc1)NCCCc1ccccc1`: “inactive”; `N#Cc1c(N2CCCCC2)nc(N)c2c(N)nc(SCC(=O)O)cc12`: 3.98 µM (active).
On the same count and under the same terms, next, `CCOC(=O)NNC(=O)c1ccc(Cl)cc1`: “inactive”; `CC(=O)c1ccc(S(=O)(=O)N2CCN(C(=O)/C=C/c3ccc4ccccc4n3)CC2)cc1`: “inactive”.
With `CCOC(=O)C1=C(c2ccc(OC)cc2)C(=O)c2ccccc2C1=O`, the Potency is 6.31 µM (active).
On the same count and under the same terms, as for `O=S(=O)(c1ccc(Br)cc1)c1nc(-c2ccccc2)oc1N1CCOCC1`, the entry is “inactive”.
The same measure, in the same setting: as for `CCn1c2ccc(F)cc2c2nnc(SCCN3CCOCC3)nc21`, the entry is “inactive”; as for `S=C(NNC(=S)NC1CC2C=CC1C2)NC1CC2C=CC1C2` (stereo not given), “inactive”.
Take `C=CCn1c2ccccc2c2nnc(SCc3[nH]c(=O)[nH]c3C(=O)CCCCC(=O)OCC)nc21`: the Potency is 12.6 µM (active).
Turning to `COc1ccc(-c2cn(-c3ccc(OC)cc3)c(=S)[nH]2)cc1`, the Potency is 0.398 µM (active).
Turning to `O=C(NCCCc1ccccc1)C1CCC(=O)N(CCc2ccc(Cl)cc2)C1` (stereo not given), the Potency entry is “inactive”.
On the same count and under the same terms, as for `Cc1nonc1NC(=O)c1oc2ccccc2c1C`, the entry is “inactive”; as for `O=C(N[C@@H](Cc1ccccc1)C(=O)OCc1ccccc1)c1nc[nH]c1C(=O)N[C@@H](Cc1ccccc1)C(=O)OCc1ccccc1`, 10 µM (active).
Same read-out and setting: as for `COc1cc(/C=C2/C(=O)ON=C2C)ccc1OCc1cccc(F)c1`, the entry is “inactive”; as for `Cc1ccc(C)c(-n2ccnc2SCC(N)=O)c1`, “inactive”.
